This is a sample that favours compounds with a hit; in the whole collection about 1.6% have one here.
KCNQ2 enhance: enhances the rat KCNQ2 potassium channel; O88943; CHO-K1 KCNQ2, FluxOR thallium flux fluorescence; hits give high values; B-score at 10 µM; actives 0.54% (n = 310,000); AID 2239;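 active = fluorescence ratio B-score at least 3 SD of library B-scores, with initial fluorescence B-score within 3 of them, cut at about 5.3 in these data; same plate scores as AID 2156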;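 also: B-score of peak minus minimum over baseline fluorescence ratio after K+ and Tl+ stimulus; positive B-score means potentiation of KCNQ2 with more thallium influx and brighter signal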
KCNQ2 inh: inhibitors of rat KCNQ2 potassium channel | O88943 | actives 1.1% (n = 310,000) | B-score at 10 µM | AID 2156 | CHO-K1 KCNQ2, FluxOR thallium flux, 20 min; hits give low values;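 active = fluorescence ratio B-score at most minus 3 library SDs, with starting brightness B-score within 2 library SDs, cut at about -5.5 in these data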
Kir21 conf inh: confirmation of mouse Kir2.1 potassium channel inhibitors. Tl flux remaining, % of negative control (hits give low values), % at 10 µM. Kir2.1-expressing cells, FluxOR thallium flux fluorescence; hits give low values. shares compounds with KCNQ2 enhance. actives 41% (n = 2,300);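 active = Primary-screen hit whose thallium flux fell at least 3 control SD below untreated wells in both duplicates, with normal baseline fluorescence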
HEK293 ctr: parental HEK293 activity in Kir2.1 inhibitor counter-screen; shares compounds with KCNQ2 enhance; parental HEK293 cells, FluxOR thallium flux fluorescence; 0% = unstimulated blank wells; FluxOR signal as % of negative control (100 = no effect), % at 10 µM; actives 19% (n = 2,300);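 active = dye signal at least 3 control SD above or below untreated wells in both duplicates, raw fluorescence within 3, either direction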;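 also: percent is based on the flux ratio of peak minus minimum fluorescence over baseline F0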
CHO-K1 Tl ctr: parental CHO-K1 activity in KCNQ2 potentiator counter-screen; shares compounds with KCNQ2 enhance; parental CHO-K1 cells, FluxOR thallium flux fluorescence; zero = vehicle mean+3SD, 100% = vehicle-minus-blank window; activity increase over 3SD of controls, % at 10 µM; actives 43% (n = 1,200); AID 2282;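 active = signal rise of at least 3 SD above the untreated control mean, in both duplicate wells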;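 also: counter screen of KCNQ2 potentiator hits so any rise reflects channel-independent effects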
KCNQ1 sel pot: selectivity of KCNQ2 potentiators: effect on human KCNQ1; actives 28% (n = 1,200); activation over 3SD threshold, % at 10 µM; AID 2283; CHO KCNQ1 stable, FluxOR thallium flux fluorescence; beyond 3SD, as % of vehicle-control signal; shares compounds with KCNQ2 enhance;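 active = fluorescence ratio rise of at least 3 SD of vehicle wells above their mean, in both replicate wells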
Target sequence (P51787 whole entry, looked up): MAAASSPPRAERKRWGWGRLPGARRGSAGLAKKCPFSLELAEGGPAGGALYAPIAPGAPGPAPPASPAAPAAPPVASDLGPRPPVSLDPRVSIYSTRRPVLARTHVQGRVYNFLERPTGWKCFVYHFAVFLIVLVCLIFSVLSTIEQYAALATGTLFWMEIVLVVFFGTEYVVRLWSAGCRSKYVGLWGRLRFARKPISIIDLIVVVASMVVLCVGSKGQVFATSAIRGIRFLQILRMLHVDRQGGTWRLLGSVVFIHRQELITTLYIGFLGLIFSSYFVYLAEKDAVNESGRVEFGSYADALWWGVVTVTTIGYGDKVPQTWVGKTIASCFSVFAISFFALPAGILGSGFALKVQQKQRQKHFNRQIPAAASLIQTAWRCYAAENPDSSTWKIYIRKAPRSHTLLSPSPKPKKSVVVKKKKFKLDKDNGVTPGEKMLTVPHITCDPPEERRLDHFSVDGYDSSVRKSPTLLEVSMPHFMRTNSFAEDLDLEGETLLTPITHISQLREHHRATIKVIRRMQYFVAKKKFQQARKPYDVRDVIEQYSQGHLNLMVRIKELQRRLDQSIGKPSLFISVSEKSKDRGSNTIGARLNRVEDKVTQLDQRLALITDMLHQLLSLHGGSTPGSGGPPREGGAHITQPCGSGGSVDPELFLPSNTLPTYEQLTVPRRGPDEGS
KCNQ2 pot confirm: confirmation of rat KCNQ2 potassium channel potentiators | CHO-KCNQ2 cells, FluxOR thallium flux fluorescence | shares compounds with KCNQ2 enhance | actives 68% (n = 1,200) | potentiation, less the hit threshold, % at 10 µM;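 active = fluorescence ratio rising 3 SD or more over the vehicle control mean in both replicates, plus primary screen hit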;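 also: peak minus minimum thallium fluorescence divided by baseline after K/Tl stimulus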
Kir21 spec: tests whether KCNQ2 potentiators also affect mouse Kir2.1. activity over 3SD threshold, % at 10 µM. HEK293 Kir2.1, FluxOR thallium flux fluorescence. shares compounds with KCNQ2 enhance. actives 2% (n = 1,200);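 active = fluorescence ratio rise of at least 3 SD above the vehicle-control mean, seen in both replicates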
KCNQ2 W236L MoA: potentiates the retigabine-insensitive rat KCNQ2 W236L mutant channel. CHO KCNQ2-W236L, automated patch clamp current. shares compounds with KCNQ2 enhance. AID 2558. current increase over 3SD of negative controls (%), hits give high values, % at 25 µM. actives 10% (n = 940);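 active = current increase at least 3 SD of the untreated controls above them in both duplicate recordings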
Large screens that a line does not name were inactive (follow-up assays come after a bar, where shown).

O=S(=O)(c1ccc(-c2ccccn2)s1)N1CCC2(CC1)OCCO2	none
COc1ccc(C(=O)N/C(=C\c2ccccc2)C(=O)Nc2ccc(C(=O)O)cc2)cc1	none
CCN(c1ccccc1)S(=O)(=O)c1ccc(F)cc1	none (no result: KCNQ2 enhance) | Kir21 conf inh 54% | HEK293 ctr inactive
CN(c1ccccc1)S(=O)(=O)c1cccc(C(=O)OCC(=O)NCc2ccco2)c1	none
O=S(=O)(c1ccccc1F)N(Cc1ccco1)Cc1nnc(-c2ccccc2Br)o1	none (no result: KCNQ2 enhance)
CCOC(=O)C1=C(C)N=c2s/c(=C/c3ccccc3)c(=O)n2C1c1ccc(OC)c(OC)c1 (stereo unspecified)	none (no result: KCNQ2 enhance)
CCN(CC)C(=O)CSc1nnc2nnc3cc(OC)ccc3n12	none (no result: KCNQ2 enhance)
CCCCc1nc2ccccc2c(=O)n1NC(=O)c1c(O)c2c(n(CC(C)C)c1=O)CCCC2	none (no result: KCNQ2 enhance)
C=CCc1cc(Cl)ccc1OCCOCCNC(C)CC (stereo unspecified)	none | Kir21 conf inh inactive | HEK293 ctr inactive
CCCn1c(=O)c2c(C(=O)OCC)cc(-c3ccco3)nc2n(CCC)c1=O	none (no result: KCNQ2 enhance)
CCOc1ccc(S(=O)(=O)NCCC(=O)NCC(c2ccc(F)cc2)N2CCOCC2)cc1 (stereo unspecified)	none
Cc1c(C(=O)O)cccc1-c1ccc(C=O)o1	none (no result: KCNQ2 enhance)
COc1cccc(/C=C/C(=O)NCC2CCCCC2)c1	none (no result: KCNQ2 enhance)
CN1CCN(NC(=O)c2cccc(C(F)(F)F)c2)CC1	none (no result: KCNQ2 enhance)
O=C(Nc1ccc(Oc2ccc3ccccc3c2)cc1)c1ccco1	KCNQ2 enhance 11 | Kir21 conf inh inactive | HEK293 ctr inactive | CHO-K1 Tl ctr 10 | KCNQ1 sel pot 10 | KCNQ2 pot confirm 28 | Kir21 spec inactive | KCNQ2 W236L MoA 7.7%
Cc1ccc(S(=O)(=O)N/N=C\c2ccc3c(c2)OCO3)c(C)c1	none (no result: KCNQ2 enhance)
Nc1c(Cl)cc(-c2csc(N3CCCC3c3nc4cc(Cl)c(N5CCCCC5)cc4n3CCOCCO)n2)cc1Cl (stereo unspecified)	KCNQ2 enhance 6.28 | Kir21 conf inh inactive | HEK293 ctr inactive | CHO-K1 Tl ctr 3.5 | KCNQ1 sel pot inactive | KCNQ2 pot confirm inactive | Kir21 spec inactive | KCNQ2 W236L MoA inactive
Cc1cc(Oc2ccc(C#N)cc2)nc(NCc2ccccc2)n1	none
Cc1ccc(CN2CCC(c3cc(-c4cccs4)n[nH]3)CC2)cc1	none (no result: KCNQ2 enhance) | Kir21 conf inh 26.0% | HEK293 ctr inactive
Cc1noc(C)c1N=Nc1ccc(Br)cc1C(=O)O	none (no result: KCNQ2 enhance)
CCn1ccnc1CN(C)Cc1cn(-c2cccc(C)c2)nc1-c1cccc(F)c1	none (no result: KCNQ2 enhance)
C=CCn1c(=S)[nH]c2scc(-c3ccc(C)o3)c2c1=O	KCNQ2 enhance 16 | Kir21 conf inh inactive | HEK293 ctr 384% | CHO-K1 Tl ctr 4.1 | KCNQ1 sel pot inactive | KCNQ2 pot confirm 46 | Kir21 spec inactive | KCNQ2 W236L MoA inactive
Cc1cccc(CC(=O)NCC2CCCCC2)c1	KCNQ2 enhance 9.38 | Kir21 conf inh inactive | HEK293 ctr inactive | CHO-K1 Tl ctr 38.7 | KCNQ1 sel pot inactive | KCNQ2 pot confirm 27.8 | Kir21 spec inactive | KCNQ2 W236L MoA inactive
CC1Oc2cc3oc4c(O)c(O)ccc4c(=O)c3c(O)c2C1(C)C (stereo unspecified)	KCNQ2 enhance 5.4 | Kir21 conf inh inactive | HEK293 ctr inactive | CHO-K1 Tl ctr inactive | KCNQ1 sel pot inactive | KCNQ2 pot confirm inactive | Kir21 spec inactive
CCOC(=O)C1CCCN(c2oc(-c3ccc(OC)cc3)nc2C#N)C1 (stereo unspecified)	none (no result: KCNQ2 enhance)
COc1cccc(NC(=O)C(c2ccccc2)N2CCCCC2)c1 (stereo unspecified)	none (no result: KCNQ2 enhance)
O=C(Oc1ccc(C(=S)N2CCOCC2)cc1Cl)c1ccccc1F	none (no result: KCNQ2 enhance) | Kir21 conf inh 69% | HEK293 ctr inactive
C=CCNCCCCOc1c(Cl)cc(C)cc1Br	none | Kir21 conf inh 35.0% | HEK293 ctr inactive

Screening results: PubChem BioAssay, Johns Hopkins Ion Channel Center
